# Assay results from the supplement of paper PMC3334620.
# Over roughly 33,000 sequences, “E-score (-0.5 to 0.5)” has its median near -0.035; the highest 2% begin near 0.35. Many of the other results were omitted from the sample, so the highest values are more common in it than they were.
# Molecular target: T1, Pdr3 (UniProt P33200)
# T1 sequence: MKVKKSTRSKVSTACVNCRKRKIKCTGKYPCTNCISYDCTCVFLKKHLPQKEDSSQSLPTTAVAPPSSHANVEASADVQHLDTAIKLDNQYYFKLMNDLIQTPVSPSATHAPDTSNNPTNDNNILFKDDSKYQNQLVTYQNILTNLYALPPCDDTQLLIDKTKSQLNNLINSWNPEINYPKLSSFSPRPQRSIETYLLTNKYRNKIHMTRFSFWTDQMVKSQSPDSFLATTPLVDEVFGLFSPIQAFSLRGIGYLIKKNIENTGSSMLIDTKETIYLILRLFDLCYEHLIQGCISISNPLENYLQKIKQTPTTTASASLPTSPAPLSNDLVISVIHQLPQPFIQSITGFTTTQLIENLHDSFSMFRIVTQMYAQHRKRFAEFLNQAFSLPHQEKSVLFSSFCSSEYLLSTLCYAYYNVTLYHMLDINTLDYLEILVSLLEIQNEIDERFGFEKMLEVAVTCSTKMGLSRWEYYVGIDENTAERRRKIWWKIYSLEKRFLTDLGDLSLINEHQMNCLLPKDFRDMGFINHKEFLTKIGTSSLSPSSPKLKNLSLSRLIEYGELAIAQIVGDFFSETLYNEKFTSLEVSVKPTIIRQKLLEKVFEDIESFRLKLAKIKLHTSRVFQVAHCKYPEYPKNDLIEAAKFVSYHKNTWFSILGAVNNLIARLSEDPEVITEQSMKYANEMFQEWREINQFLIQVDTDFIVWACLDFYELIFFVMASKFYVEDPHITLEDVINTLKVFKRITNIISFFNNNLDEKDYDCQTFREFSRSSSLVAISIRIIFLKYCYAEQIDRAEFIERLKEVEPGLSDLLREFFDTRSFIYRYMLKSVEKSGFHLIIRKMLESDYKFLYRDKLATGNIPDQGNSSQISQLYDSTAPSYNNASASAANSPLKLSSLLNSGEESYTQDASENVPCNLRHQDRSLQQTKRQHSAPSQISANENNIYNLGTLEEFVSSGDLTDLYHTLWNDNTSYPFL
# Experiment: PBM E-score (8-mer binding enrichment) (E-score (-0.5 to 0.5)); higher = stronger / more preferred TF binding
# Conditions: protein concentration: 200 nM; construct: GST-full length
# How it was run: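 Yeast transcription factors carrying a GST tag, as full-length proteins or DNA-binding domains, were produced by PURExpress in vitro transcription/translation. About 100-200 nM protein was applied to universal all-10-mer Agilent arrays, double-stranded by primer extension on fresh or once-stripped slides. Bound protein was detected with fluorescent anti-GST, and scans were normalised with masliner. The Universal PBM Analysis Suite gave each ungapped eight-base word, pooled with its reverse complement, an E-score, a modified Wilcoxon-Mann-Whitney statistic.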
row,Sequence,PBM E-score
1,ACGTGGAA,-0.0114
2,CTCACCAA,0.136
3,CCCAAACA,-0.0368
4,CTCTCGTA,-0.00771
5,TCGGACCA,0.292
6,AATGTTAT,0.00821
7,TCCGGTAA,0.307
8,ACTTCCGA,0.355
9,AACCGGAT,0.316
10,AGGAATTA,-0.091
11,AACGGTAT,-0.0131
12,CCGGGTAA,0.397
13,AGACCGGA,0.254
14,CGCCGGGC,0.308
15,CCAACGGC,-0.0155
16,CCCCCGGG,0.364
17,AGCCTTAG,-0.37
18,AGTTCCGC,0.467
19,GTTCCGGA,0.475
20,CCAGTGCC,-0.1
21,CGAAGGTA,0.0358
22,ATAAGAGG,0.0703
23,CCGGGTAC,0.303

row,Sequence,PBM E-score
1,CCCCTTTC,0.00738
2,CTCATTCC,0.356
3,CGTACGGA,0.281
4,AGTCATGG,-0.234
5,ATCCGGCA,0.255
6,ACTGACCG,-0.00211
7,CCGGGACA,0.376
8,GCCATTAC,0.137
9,TCAGTAAA,-0.00839
10,ACTCAGCC,-0.146
11,CAGACCCG,0.279
12,CCTCCGGA,0.416
13,GGCTGTTA,0.0369
14,AACCCGCA,0.18
15,CATCGGAG,0.0478
16,AACGTCAA,-0.146
17,GCGGATAA,0.342
18,CGTTCCAA,-0.0612
19,GCACGGAC,0.356
20,AGATTACA,-0.107
21,CACTCCGG,0.351
22,GCTCGTAC,-0.126
23,AACCTTTG,-0.165

row,Sequence,PBM E-score
1,CTTCCGGC,0.398
2,TCGACCGA,0.0776
3,TCGCTTCA,-0.114
4,CAAGGTAC,-0.25
5,ACGGGAAA,0.277
6,AATCTCCG,0.322
7,TCGGCCAA,0.12
8,GCCTTCCC,-0.1
9,ACCAGCAA,0.0732
10,CCTCGGCG,0.376
11,CCTCAACC,-0.118
12,TGTGATAA,-0.121
13,CTGAGTGA,0.179
14,ACCTGGCC,0.162
15,ATACAGCG,-0.116
16,TCTGGCAA,0.0125
17,AATCCCCG,0.296
18,AGGAAGAC,-0.246
19,ATTCCCGA,0.212
20,GCGGATCC,0.409
21,AGCCGGGA,0.3
22,GTCACGGA,0.415
23,CAAAACCG,0.00937

row,Sequence,PBM E-score
1,ACACGGCC,0.14
2,ACCGCGAT,0.177
3,ACGGATCA,0.366
4,ACGGAGTC,0.193
5,CAATCCCG,0.392
6,AGATGCGC,0.0125
7,CAGTCTCG,-0.203
8,CAGCCGAA,0.0741
9,CGGCGGAA,0.456
10,CCCCGGCA,0.189
11,CCCGGACA,0.362
12,GCCCGGTA,0.102
13,GATCCGCA,0.319
14,ATCCTGGG,-0.104
15,AGCCCGAG,-0.044
16,AGGAATCA,-0.0475
17,GACCTATA,0.0796
18,AGTTCAAG,0.0398
19,ACCCCGGC,0.153
20,GTGACGGA,0.31
21,ATGCCGCG,0.346
22,ATAATACA,0.212
23,CCTCCGGC,0.32

row,Sequence,PBM E-score
1,CAACCGCG,0.369
2,CCATTCCG,0.425
3,GCGGAACC,0.482
4,CCCATTGC,-0.0113
5,CCCGGAAC,0.467
6,ACGATCCA,-0.0267
7,ATGTCGAC,0.0706
8,AGGAAGTC,-0.162
9,CCGGGACG,0.365
10,TCCGGAAA,0.466
11,AAGGAAAC,0.0238
12,TTGCGAAA,0.119
13,ACGGATTA,0.217
14,ACGGGTTC,0.202
15,CCCGCCGG,0.373
16,CAGGGATA,-0.193
17,GTCCGGAC,0.481
18,ACGGGCAC,0.025
19,ACTACGGA,0.362
20,AATTCAGC,0.0247
